Experimental data published in publication PMC7862700, “An all-to-all approach to the identification of sequence-specific readers for epigenetic DNA modifications on cytosine”.

How the values were obtained:
Experiment in all cases: DAPPL (digital affinity profiling via proximity ligation, sequencing); 10 mM Tris-HCl pH 7.5, 50 mM NaCl, 1 mM DTT, 4% glycerol, room temperature, 30 min; GST-TFs on glutathione beads, 16-mer random dsDNA library, 0.1% formaldehyde crosslink after washing; high values mean tight binding
FLI1 = target: T1, FLI1 (Homo sapiens, UniProt Q01543 1-452); conditions: protein: recombinant; tags: N-terminal GST; dsDNA, one strand shown
T1 sequence: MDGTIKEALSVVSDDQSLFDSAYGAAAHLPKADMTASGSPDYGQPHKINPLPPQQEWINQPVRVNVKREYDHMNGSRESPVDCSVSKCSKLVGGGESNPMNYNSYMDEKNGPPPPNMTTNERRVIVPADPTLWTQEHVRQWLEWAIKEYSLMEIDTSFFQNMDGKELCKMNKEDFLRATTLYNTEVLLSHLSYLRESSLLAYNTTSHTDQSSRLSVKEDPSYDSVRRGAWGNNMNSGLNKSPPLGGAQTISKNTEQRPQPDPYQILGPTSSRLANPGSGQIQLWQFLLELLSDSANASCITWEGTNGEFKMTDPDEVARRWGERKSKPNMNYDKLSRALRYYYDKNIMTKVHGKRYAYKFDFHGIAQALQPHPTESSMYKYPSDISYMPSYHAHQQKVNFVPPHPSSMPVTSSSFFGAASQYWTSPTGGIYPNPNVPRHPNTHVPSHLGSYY
In short: (§1)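 A tag-only sample was pooled with DNA-barcoded human transcription factors that had been expressed in yeast as GST fusions and captured on glutathione beads. The pools were incubated for 30 min at room temperature with 200 nmole of a random double-stranded 16-mer DNA library in Tris/NaCl/DTT/glycerol buffer, then washed, crosslinked with 0.1% formaldehyde, proximity-ligated (BsaI/T4 ligase, 1 h, 37 °C), PCR-amplified and sequenced on an Illumina NextSeq500. Binding signal is each hexamer's read frequency for a factor divided by its frequency for the tag-only sample.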

ELK1 = target: T2, ELK1 (Homo sapiens, UniProt P19419 1-428); conditions: protein: recombinant; tags: N-terminal GST; dsDNA, one strand shown
T2 sequence: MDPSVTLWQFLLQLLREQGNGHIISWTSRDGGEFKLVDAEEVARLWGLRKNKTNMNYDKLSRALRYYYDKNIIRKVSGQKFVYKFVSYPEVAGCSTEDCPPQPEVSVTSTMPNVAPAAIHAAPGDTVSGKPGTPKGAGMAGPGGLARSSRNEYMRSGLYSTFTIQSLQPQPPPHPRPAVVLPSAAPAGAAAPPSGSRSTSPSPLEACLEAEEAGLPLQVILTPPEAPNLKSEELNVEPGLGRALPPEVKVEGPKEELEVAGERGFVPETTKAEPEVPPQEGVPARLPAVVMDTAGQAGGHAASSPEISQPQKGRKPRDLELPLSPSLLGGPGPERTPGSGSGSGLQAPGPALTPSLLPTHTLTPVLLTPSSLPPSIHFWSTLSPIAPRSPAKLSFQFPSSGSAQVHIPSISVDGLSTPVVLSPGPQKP
In short: as §1

GABPA = target: T3, GABPA (Homo sapiens, UniProt Q06546 1-454); conditions: protein: recombinant; tags: N-terminal GST; dsDNA, one strand shown
T3 sequence: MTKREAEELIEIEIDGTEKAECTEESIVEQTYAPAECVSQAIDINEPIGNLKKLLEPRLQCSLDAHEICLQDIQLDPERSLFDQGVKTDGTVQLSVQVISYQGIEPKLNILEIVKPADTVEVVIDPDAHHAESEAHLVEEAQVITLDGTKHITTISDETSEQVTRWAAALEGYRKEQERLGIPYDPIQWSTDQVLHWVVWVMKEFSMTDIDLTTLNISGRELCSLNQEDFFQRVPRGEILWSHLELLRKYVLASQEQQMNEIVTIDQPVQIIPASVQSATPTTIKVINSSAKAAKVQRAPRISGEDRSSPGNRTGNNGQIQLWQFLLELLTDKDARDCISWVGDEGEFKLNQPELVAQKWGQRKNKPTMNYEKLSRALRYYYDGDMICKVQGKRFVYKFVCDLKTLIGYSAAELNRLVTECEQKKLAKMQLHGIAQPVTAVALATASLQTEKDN
In short: as §1

ELF1 = ELF1 (Homo sapiens, UniProt P32519 1-619); conditions: protein: recombinant; tags: N-terminal GST; dsDNA, one strand shown
Chain of ELF1 (P32519 whole entry): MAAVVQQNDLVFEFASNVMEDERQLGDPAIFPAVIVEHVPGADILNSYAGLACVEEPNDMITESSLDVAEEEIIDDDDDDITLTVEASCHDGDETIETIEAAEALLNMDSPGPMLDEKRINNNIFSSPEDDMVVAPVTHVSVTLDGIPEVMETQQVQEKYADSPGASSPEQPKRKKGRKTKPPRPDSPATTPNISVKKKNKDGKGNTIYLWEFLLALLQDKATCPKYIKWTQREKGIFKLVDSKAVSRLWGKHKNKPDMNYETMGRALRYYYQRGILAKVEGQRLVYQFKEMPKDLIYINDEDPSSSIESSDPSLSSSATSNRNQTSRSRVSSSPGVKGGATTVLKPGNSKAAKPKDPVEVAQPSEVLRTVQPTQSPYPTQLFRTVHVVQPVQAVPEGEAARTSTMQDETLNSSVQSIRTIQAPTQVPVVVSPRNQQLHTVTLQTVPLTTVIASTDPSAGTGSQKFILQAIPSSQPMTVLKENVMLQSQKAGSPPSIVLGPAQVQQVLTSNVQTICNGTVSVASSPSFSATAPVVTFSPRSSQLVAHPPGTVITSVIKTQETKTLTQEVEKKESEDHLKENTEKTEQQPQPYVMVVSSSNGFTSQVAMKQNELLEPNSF
In short: as §1

SPI1 = SPI1 (Homo sapiens, UniProt P17947 1-270); conditions: protein: recombinant; tags: N-terminal GST; dsDNA, one strand shown
In short: as §1

SPIB = SPIB (Homo sapiens, UniProt Q01892 1-262); conditions: protein: recombinant; tags: N-terminal GST; dsDNA, one strand shown
Chain of SPIB (Q01892 whole entry): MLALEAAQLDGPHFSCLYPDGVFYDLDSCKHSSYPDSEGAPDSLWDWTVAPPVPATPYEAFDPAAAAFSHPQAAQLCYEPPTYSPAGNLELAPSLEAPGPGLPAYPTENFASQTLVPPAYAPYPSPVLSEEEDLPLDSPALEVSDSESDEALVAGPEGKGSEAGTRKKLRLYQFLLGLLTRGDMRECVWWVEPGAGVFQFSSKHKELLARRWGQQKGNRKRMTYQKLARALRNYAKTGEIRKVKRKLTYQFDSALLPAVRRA
In short: as §1

FEV = target: T4, FEV (Homo sapiens, UniProt Q99581 1-238); conditions: protein: recombinant; tags: N-terminal GST; dsDNA, one strand shown
T4 sequence: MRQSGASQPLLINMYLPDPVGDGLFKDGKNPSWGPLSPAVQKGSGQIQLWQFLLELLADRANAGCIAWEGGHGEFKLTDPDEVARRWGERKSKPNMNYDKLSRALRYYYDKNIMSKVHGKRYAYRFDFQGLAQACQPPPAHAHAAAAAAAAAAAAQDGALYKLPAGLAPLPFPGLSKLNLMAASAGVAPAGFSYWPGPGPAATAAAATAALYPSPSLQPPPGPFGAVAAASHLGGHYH
In short: as §1

ETV5 = ETV5 (Homo sapiens, UniProt P41161 1-510); conditions: protein: recombinant; tags: N-terminal GST; dsDNA, one strand shown
Chain of ETV5 (P41161 whole entry): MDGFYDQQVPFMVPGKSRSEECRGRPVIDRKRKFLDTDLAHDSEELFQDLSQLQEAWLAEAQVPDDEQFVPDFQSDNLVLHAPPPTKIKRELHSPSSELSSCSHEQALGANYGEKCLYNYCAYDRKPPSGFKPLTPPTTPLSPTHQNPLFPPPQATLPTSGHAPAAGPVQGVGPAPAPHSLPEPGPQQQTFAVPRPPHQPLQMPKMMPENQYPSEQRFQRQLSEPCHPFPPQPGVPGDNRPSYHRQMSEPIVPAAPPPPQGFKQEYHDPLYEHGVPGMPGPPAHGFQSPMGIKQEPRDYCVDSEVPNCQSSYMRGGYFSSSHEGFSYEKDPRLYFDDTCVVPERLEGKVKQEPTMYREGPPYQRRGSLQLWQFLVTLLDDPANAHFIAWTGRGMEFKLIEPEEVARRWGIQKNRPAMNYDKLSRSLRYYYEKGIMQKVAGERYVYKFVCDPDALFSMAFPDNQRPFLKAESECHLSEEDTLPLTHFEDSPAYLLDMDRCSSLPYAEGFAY
In short: as §1

HSF1 = HSF1 (Homo sapiens, UniProt Q00613 1-529); conditions: protein: recombinant; tags: N-terminal GST; chain copies: 3; dsDNA, one strand shown
Chain of HSF1 (Q00613 whole entry): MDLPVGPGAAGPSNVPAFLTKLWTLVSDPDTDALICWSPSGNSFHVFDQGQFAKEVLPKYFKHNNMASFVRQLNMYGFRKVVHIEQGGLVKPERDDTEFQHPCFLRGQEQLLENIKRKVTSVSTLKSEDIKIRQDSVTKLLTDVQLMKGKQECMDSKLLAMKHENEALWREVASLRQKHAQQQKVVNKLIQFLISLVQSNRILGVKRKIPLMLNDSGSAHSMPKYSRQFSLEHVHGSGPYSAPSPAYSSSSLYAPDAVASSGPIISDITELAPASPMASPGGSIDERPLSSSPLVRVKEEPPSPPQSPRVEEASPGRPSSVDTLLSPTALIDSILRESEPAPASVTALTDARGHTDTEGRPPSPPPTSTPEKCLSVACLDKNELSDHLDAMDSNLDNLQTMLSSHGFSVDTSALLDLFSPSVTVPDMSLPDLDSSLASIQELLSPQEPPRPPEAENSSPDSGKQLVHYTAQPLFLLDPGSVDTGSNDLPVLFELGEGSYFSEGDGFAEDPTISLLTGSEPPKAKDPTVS
In short: as §1

ELF4 = ELF4 (Homo sapiens, UniProt Q99607 1-663); conditions: protein: recombinant; tags: N-terminal GST; dsDNA, one strand shown
Chain of ELF4 (Q99607 whole entry): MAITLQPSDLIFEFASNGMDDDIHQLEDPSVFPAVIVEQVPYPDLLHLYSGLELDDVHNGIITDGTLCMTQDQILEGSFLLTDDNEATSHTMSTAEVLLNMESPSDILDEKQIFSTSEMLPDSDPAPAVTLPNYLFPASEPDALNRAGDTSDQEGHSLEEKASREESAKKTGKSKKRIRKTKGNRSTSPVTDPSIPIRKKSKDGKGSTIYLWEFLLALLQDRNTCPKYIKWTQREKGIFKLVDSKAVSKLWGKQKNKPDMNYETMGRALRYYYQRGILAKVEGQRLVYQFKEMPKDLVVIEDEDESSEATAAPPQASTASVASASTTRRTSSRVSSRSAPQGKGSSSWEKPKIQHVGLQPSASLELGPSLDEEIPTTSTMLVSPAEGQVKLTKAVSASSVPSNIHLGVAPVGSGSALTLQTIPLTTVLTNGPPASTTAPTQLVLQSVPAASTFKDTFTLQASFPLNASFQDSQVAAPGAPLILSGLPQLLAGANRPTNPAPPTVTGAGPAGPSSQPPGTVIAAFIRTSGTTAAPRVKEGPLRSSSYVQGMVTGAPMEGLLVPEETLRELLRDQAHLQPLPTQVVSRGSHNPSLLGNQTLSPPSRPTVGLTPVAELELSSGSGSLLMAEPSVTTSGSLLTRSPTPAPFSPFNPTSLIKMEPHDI
In short: as §1

ELK4 = target: T5, ELK4 (Homo sapiens, UniProt P28324-2 1-405); conditions: protein: recombinant; tags: N-terminal GST; dsDNA, one strand shown
T5 sequence: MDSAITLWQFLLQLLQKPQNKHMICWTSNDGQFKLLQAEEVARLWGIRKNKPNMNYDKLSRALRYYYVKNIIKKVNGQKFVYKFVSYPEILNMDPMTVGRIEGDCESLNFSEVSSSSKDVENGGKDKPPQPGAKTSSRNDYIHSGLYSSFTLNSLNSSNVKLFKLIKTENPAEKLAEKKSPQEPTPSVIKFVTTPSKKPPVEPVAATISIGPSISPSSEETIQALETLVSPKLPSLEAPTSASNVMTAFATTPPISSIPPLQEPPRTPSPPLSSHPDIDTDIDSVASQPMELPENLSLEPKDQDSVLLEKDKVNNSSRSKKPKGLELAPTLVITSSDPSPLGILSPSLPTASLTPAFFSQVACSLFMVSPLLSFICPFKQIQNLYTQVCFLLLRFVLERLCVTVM
In short: as §1

ETV2 = target: T6, ETV2 (Homo sapiens, UniProt O00321 1-342); conditions: protein: recombinant; tags: N-terminal GST; dsDNA, one strand shown
T6 sequence: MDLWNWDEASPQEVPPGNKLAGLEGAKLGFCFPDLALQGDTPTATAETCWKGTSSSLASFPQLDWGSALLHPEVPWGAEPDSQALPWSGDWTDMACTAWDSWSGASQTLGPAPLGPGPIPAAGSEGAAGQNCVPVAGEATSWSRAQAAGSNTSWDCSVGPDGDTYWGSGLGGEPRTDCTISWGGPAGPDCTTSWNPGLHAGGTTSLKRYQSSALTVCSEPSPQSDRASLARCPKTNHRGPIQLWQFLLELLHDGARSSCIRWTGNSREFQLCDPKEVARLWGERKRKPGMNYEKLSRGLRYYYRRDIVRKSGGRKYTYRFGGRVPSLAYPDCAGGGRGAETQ
In short: as §1

ELF3 = target: T7, ELF3 (Homo sapiens, UniProt P78545 1-371); conditions: protein: recombinant; tags: N-terminal GST; dsDNA, one strand shown
T7 sequence: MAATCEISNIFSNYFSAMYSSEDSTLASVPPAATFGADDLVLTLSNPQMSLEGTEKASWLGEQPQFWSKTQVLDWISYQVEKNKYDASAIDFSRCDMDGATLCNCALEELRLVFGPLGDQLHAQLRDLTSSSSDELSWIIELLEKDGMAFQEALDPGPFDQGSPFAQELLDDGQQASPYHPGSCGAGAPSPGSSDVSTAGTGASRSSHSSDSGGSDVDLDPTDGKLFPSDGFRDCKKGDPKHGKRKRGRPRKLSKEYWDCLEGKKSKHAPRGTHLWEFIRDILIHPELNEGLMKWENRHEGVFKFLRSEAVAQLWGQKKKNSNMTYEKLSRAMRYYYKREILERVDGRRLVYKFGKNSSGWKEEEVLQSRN
In short: as §1

CRX = CRX (Homo sapiens, UniProt O43186 1-299); conditions: protein: recombinant; tags: N-terminal GST; dsDNA, one strand shown
Chain of CRX (O43186 whole entry): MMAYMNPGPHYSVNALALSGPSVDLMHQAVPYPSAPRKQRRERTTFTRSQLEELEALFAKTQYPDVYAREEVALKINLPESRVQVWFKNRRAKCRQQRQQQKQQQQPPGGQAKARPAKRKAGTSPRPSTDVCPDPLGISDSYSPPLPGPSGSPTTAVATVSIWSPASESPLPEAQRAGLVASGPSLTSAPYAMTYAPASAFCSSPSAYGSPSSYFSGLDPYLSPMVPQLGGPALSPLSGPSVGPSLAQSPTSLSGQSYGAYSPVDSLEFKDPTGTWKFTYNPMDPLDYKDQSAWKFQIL
In short: as §1

ETV1 = ETV1 (Homo sapiens, UniProt P50549 1-477); conditions: protein: recombinant; tags: N-terminal GST; dsDNA, one strand shown
Chain of ETV1 (P50549 whole entry): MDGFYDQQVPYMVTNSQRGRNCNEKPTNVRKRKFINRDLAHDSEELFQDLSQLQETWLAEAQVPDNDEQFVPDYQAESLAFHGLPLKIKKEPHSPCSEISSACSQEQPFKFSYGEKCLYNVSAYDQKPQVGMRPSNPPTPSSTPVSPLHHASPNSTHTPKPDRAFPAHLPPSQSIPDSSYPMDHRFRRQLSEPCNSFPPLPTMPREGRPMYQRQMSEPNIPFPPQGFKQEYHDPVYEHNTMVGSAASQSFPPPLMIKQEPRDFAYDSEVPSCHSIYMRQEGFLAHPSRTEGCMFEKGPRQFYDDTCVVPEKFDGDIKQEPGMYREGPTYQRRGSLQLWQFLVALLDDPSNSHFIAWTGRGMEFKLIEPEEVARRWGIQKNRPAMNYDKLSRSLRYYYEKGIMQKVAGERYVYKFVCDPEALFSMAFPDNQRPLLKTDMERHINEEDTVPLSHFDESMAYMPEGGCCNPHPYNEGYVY
In short: as §1

ERG = target: T8, ERG (Homo sapiens, UniProt P11308 1-479); conditions: protein: recombinant; tags: N-terminal GST; dsDNA, one strand shown
T8 sequence: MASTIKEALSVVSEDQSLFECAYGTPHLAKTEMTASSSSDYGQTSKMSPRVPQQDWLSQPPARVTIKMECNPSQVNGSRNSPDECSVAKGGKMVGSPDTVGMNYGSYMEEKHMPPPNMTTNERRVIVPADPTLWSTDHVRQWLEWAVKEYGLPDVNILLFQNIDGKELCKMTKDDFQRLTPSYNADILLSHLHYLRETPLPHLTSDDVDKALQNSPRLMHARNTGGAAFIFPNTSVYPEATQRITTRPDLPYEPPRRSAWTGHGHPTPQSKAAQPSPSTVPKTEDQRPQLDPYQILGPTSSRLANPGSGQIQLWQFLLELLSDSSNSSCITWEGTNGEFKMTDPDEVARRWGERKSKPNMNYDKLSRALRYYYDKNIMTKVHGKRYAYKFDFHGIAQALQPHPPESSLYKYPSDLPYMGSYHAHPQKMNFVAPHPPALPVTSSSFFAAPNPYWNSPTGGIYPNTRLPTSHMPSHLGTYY
In short: as §1

EHF = target: T9, EHF (Homo sapiens, UniProt Q9NZC4 1-300); conditions: protein: recombinant; tags: N-terminal GST; dsDNA, one strand shown
T9 sequence: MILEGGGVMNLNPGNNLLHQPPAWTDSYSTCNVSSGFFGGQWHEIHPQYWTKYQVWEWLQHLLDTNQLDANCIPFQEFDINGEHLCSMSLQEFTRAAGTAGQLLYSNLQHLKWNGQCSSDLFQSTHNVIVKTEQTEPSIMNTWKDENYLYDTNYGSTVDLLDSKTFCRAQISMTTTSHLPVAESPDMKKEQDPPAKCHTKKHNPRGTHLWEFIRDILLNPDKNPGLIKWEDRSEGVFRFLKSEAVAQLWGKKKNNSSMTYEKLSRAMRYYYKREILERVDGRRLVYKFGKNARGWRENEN
In short: as §1

Sequence	binding signal (FLI1)	binding signal (ELK1)	binding signal (GABPA)	binding signal (ELF1)	binding signal (SPI1)	binding signal (SPIB)	binding signal (FEV)	binding signal (ETV5)	binding signal (HSF1)	binding signal (ELF4)	binding signal (ELK4)	binding signal (ETV2)	binding signal (ELF3)	binding signal (CRX)	binding signal (ETV1)	binding signal (ERG)	binding signal (EHF)
AAGCCC	1.04 fold enrichment (6-mer frequency, TF over GST control)	1.07 fold enrichment (6-mer frequency, TF over GST control)	1.11 fold enrichment (6-mer frequency, TF over GST control)	1.08 fold enrichment (6-mer frequency, TF over GST control)	1.04 fold enrichment (6-mer frequency, TF over GST control)	1.07 fold enrichment (6-mer frequency, TF over GST control)	1.06 fold enrichment (6-mer frequency, TF over GST control)	1.04 fold enrichment (6-mer frequency, TF over GST control)	1.22 fold enrichment (6-mer frequency, TF over GST control)	1.04 fold enrichment (6-mer frequency, TF over GST control)	1.06 fold enrichment (6-mer frequency, TF over GST control)	1.11 fold enrichment (6-mer frequency, TF over GST control)	1.04 fold enrichment (6-mer frequency, TF over GST control)	1.54 fold enrichment (6-mer frequency, TF over GST control)	1.06 fold enrichment (6-mer frequency, TF over GST control)		
TCGATG	1.04 fold enrichment (6-mer frequency, TF over GST control)	1.14 fold enrichment (6-mer frequency, TF over GST control)	1.12 fold enrichment (6-mer frequency, TF over GST control)	1.11 fold enrichment (6-mer frequency, TF over GST control)	1.17 fold enrichment (6-mer frequency, TF over GST control)	1.06 fold enrichment (6-mer frequency, TF over GST control)		1.11 fold enrichment (6-mer frequency, TF over GST control)	1.26 fold enrichment (6-mer frequency, TF over GST control)	1.2 fold enrichment (6-mer frequency, TF over GST control)	1.09 fold enrichment (6-mer frequency, TF over GST control)	1.03 fold enrichment (6-mer frequency, TF over GST control)	1.1 fold enrichment (6-mer frequency, TF over GST control)		1.11 fold enrichment (6-mer frequency, TF over GST control)	1.06 fold enrichment (6-mer frequency, TF over GST control)	1.09 fold enrichment (6-mer frequency, TF over GST control)
